Measurements as given in PubChem BioAssay AID720690 (Broad Institute, 2013).
Results with a measured potency or affinity are listed apart. Values without a mark were called inactive.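 Rule for the calls: active = every repeat run showing a signal drop whose fitted half-maximal concentration is at most twice the top tested concentration; inconclusive = repeat runs disagree, or flat partial drop, or poor fit; inactive = the rest.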

Experiment: general mammalian cell viability loss – activator set, cherry-pick, cytotoxicity control for miR-122 modulator project, dose response (AID 720690);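 note: 0% = neutral control wells and -100% = MG132 cytotoxic control wells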
Details: HEK293T viability, CellTiter-Glo luminescence, 48 h; series mostly up to 26 µM; activity change, negative = cytotoxicity: at the top concentration
In the case of `Cc1ccccc1-c1ccc2c(c1)O[C@@H](CN(C)C(=O)Nc1ccc(F)cc1)[C@@H](C)CN([C@@H](C)CO)S2(=O)=O`, the “activity change, negative = cytotoxicity” value is reported as -5%. For `CN1[C@@H](CO)[C@@H]2c3ccccc3N(C(=O)Nc3cc(F)ccc3F)C[C@@H]21`, the “activity change, negative = cytotoxicity” value was -20.7%. For `CC(C)NC(=O)N1[C@H](CO)[C@@H](c2ccccc2)[C@@H]1CN(C)C(=O)c1cccnc1`, the “activity change, negative = cytotoxicity” value was -0.275%. For `C[C@@H]1CN([C@@H](C)CO)C(=O)c2cccc(NC(=O)Nc3ccc4c(c3)OCO4)c2O[C@@H]1CN(C)Cc1ccc(Oc2ccccc2)cc1`, the “activity change, negative = cytotoxicity” value was -15.5%. With `Cn1c(NC(=O)c2ccco2)c(-c2ccccc2Cl)c(=O)c2ccccc21` the “activity change, negative = cytotoxicity” value was -9.64%. With `O=C(NC[C@H]1N[C@H](CO)[C@@H]1c1ccc(-c2ccccc2F)cc1)c1ccccc1` the “activity change, negative = cytotoxicity” value was -17.1%. For `O=C(NC[C@H]1[C@H](c2ccccc2)[C@H](CO)N1CC1CCCC1)c1ccncc1`, the “activity change, negative = cytotoxicity” value was 2.8% [at 23.5 µM]. With `COCC(=O)Nc1ccc2c(c1)C(=O)N(C)[C@@H]1CC[C@H](CC(=O)NCc3ccccc3F)O[C@H]1CO2` the “activity change, negative = cytotoxicity” value was -13.2%. With `CCN(C[C@H]1N[C@@H](CO)[C@@H]1c1ccc(C2=CCCC2)cc1)C(=O)c1ccncc1` the “activity change, negative = cytotoxicity” value was -36.7%. In the case of `CN(C)CCCNC(=O)C[C@@H]1CC[C@H]2[C@@H](COc3ccc(NC(=O)c4cccc(F)c4)cc3C(=O)N2C)O1`, the “activity change, negative = cytotoxicity” value is reported as -6.25%. In the case of `C[C@H]1CN([C@@H](C)CO)S(=O)(=O)c2ccc(-c3ccc(C(=O)N(C)C)cc3)cc2O[C@H]1CN(C)C(=O)C1CCC1`, the “activity change, negative = cytotoxicity” value is reported as 5.13%. For `O=C(c1ccccc1)N1C[C@H]2[C@@H](c3ccccc31)[C@@H](CO)N2C(=O)CN1CCOCC1`, the “activity change, negative = cytotoxicity” value was 1.14%. For `CCNC(=O)Nc1ccc2c(c1)C(=O)N(C)[C@H]1CC[C@H](CC(=O)NCc3ccccc3F)O[C@H]1CO2`, the “activity change, negative = cytotoxicity” value was -5.41%. For `CCC(=O)N1[C@H](CO)[C@H](c2ccccc2)[C@@H]1CN(CC)C(=O)c1ccccc1`, the “activity change, negative = cytotoxicity” value was -4.96% [at 23.5 µM]. With `C[C@@H]1CN([C@@H](C)CO)C(=O)Cc2cc(NC(=O)Nc3ccc(C(F)(F)F)cc3)ccc2O[C@H]1CN(C)CC1CCCCC1` the “activity change, negative = cytotoxicity” value was -17.9%. With `COCC(=O)N(C[C@H]1N[C@@H](CO)[C@@H]1c1ccc(C2=CCCC2)cc1)C(C)C` the “activity change, negative = cytotoxicity” value was -19.8%. In the case of `COC(=O)C[C@@H]1CC[C@@H]2[C@@H](COc3ccc(NC(=O)c4cc(F)cc(F)c4)cc3C(=O)N2C)O1`, the “activity change, negative = cytotoxicity” value is reported as -13.6%. With `C[C@H]1CN([C@@H](C)CO)C(=O)c2cc(C#CC3CCCC3)cnc2O[C@H]1CN(C)C(=O)Cc1ccccn1` the “activity change, negative = cytotoxicity” value was -7.48%. With `CCCNC(=O)C[C@H]1CC[C@@H]2[C@@H](COc3ccc(NC(=O)c4ccc(C(F)(F)F)cc4)cc3C(=O)N2C)O1` the “activity change, negative = cytotoxicity” value was -43.4%. With `CC(=O)Nc1ccc2c(c1)C(=O)N(C)[C@@H]1CC[C@H](CC(=O)NCCCN3CCOCC3)O[C@@H]1CO2` the “activity change, negative = cytotoxicity” value was 3.3% [at 23.5 µM]. With `CCCNC(=O)N1C[C@@H]2[C@H](c3ccccc31)[C@@H](CO)N2C(=O)C1CCOCC1` the “activity change, negative = cytotoxicity” value was -10.2%. In the case of `CCn1nnnc1SCC(=O)Nc1nnc(C(C)C)s1`, the “activity change, negative = cytotoxicity” value is reported as 10.6%. With `CCC(=O)N1[C@@H](CO)[C@@H](c2ccccc2)[C@@H]1CN(C(C)C)S(C)(=O)=O` the “activity change, negative = cytotoxicity” value was 9.06%. In the case of `CNc1nc(NCCOc2ccccc2)c2sccc2n1`, the “activity change, negative = cytotoxicity” value is reported as -26.9%. For `C=CCc1ccccc1OCC(O)CN1CCN(CCN2C(=O)c3cccc4cccc(c34)C2=O)CC1` (stereo not given), the “activity change, negative = cytotoxicity” value was 2.13%. In the case of `COc1cccc(NC(=O)Nc2ccc3c(c2)C(=O)N(C)C[C@@H](OC)[C@@H](C)CN[C@H](C)CO3)c1`, the “activity change, negative = cytotoxicity” value is reported as -1.4% [at 23.5 µM]. With `CN1C(=O)c2cc(NC(=O)Cc3ccccc3)ccc2OC[C@H]2O[C@@H](CC(=O)NC3CCC3)CC[C@@H]21` the “activity change, negative = cytotoxicity” value was 1.07%. In the case of `CN1C(=O)c2cc(NC(=O)c3cccc(F)c3)ccc2OC[C@H]2O[C@@H](CC(=O)O)CC[C@@H]21`, the “activity change, negative = cytotoxicity” value is reported as -1.64%. With `CCCC(NS(=O)(=O)c1ccc(Br)cc1)C(=O)O` (stereo not given) the “activity change, negative = cytotoxicity” value was -25.6%. In the case of `CNC(=O)C[C@H]1CC[C@@H]2[C@H](COc3ccc(NC(=O)Nc4cccc(F)c4)cc3C(=O)N2C)O1`, the “activity change, negative = cytotoxicity” value is reported as -6.54%. In the case of `O=C(NC[C@@H]1N[C@@H](CO)[C@H]1c1ccccc1)C1CCC1`, the “activity change, negative = cytotoxicity” value is reported as -1.63%. For `CNC(=O)C[C@H]1CC[C@@H]2[C@@H](COc3ccc(NC(=O)Nc4ccc(Cl)cc4)cc3C(=O)N2C)O1`, the “activity change, negative = cytotoxicity” value was 2.16% [at 23.5 µM]. With `CN1C(=O)c2cc(NC(=O)c3cccc(C(F)(F)F)c3)ccc2OC[C@@H]2O[C@@H](CC(=O)NCCN3CCCC3)CC[C@@H]21` the “activity change, negative = cytotoxicity” value was 9.28%. For `CCOC(=O)CSc1nnnn1-c1cccc2ccccc12`, the “activity change, negative = cytotoxicity” value was 1.77%. For `CN1C(=O)c2cc(NC(=O)Nc3ccccc3F)ccc2OC[C@@H]2O[C@@H](CC(=O)NCc3ccc(-c4ccccc4)cc3)CC[C@H]21`, the “activity change, negative = cytotoxicity” value was -12.3%.
